In PubChem BioAssay (NCI) one finds growth inhibition data, which are given here for 17 compounds.

The panel holds about 79,000 compounds, 15% with a hit somewhere; the sample as a whole holds those more often. Calls of active or inactive are those of the source. No stated cut-off is given here; in the data, active means growth inhibition above about 70%; inactive means the rest.

The nature of this experiment: NCI Yeast Anticancer Drug Screen. Data for the cln2 rad14 strain (AID 165).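 Further: 0% = growth equal to vehicle treated cultures.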 The settings on record: S. cerevisiae cln2 rad14 strain, at 50.0 µM, active compounds read high. The method in brief: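 Growth inhibition, relative to vehicle-treated controls, is the read-out. The test organism is a yeast strain with defined genetic alterations, cln2 rad14.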
Consider `CC1CC(C)(C)OC(c2ccc(Cl)cc2)O1` (configuration not stated), for which the growth inhibition is -52.5% (inactive).

For the compound `Cc1nc(N)sc1C(=O)/C=C\c1ccc2c(c1)OCO2`, the growth inhibition is 10.3% (inactive). The same measure for `N#CCCC(=O)c1ccc[nH]1`: 5.8% (inactive).

Turning to `COc1cc(-c2ccc(N=Nc3ccc(N)nc3N)c(OC)c2)ccc1N=Nc1ccc(N)nc1N`, the growth inhibition was 12.4% (inactive). For `CCC(CC)C(=O)NC(=O)NC` the value was -25.1% (inactive). The same measure for `CCO/C=N/c1oc(-c2ccccc2)nc1C#N`: -38.1% (inactive). The same measure for `O=[N+]([O-])c1ccc2nc(Cl)cnc2c1`: -5.2% (inactive); for `NC(=O)C(N)C(N)=NCc1ccccc1` (configuration not stated): -7.25% (inactive); for `COC1=CC(=O)N(C(=O)C2CSC(C(CO)NC(=O)c3csc(/C=N/O)n3)=N2)C1` (configuration not stated): -4.15% (inactive).

In the case of `O=C(C1CC=CCC1C(=O)N1CCCCC1)N1CCCCC1` (configuration not stated), the growth inhibition is -3.7% (inactive). As for `COc1cc(C)c2c(c1)C=C[C@@H]1[C@@H]2CC[C@]2(C)C(=O)CC[C@@H]12`, the growth inhibition is -48.2% (inactive). For `CCOC(=O)C1=C(N)n2c(s/c(=C/c3ccc(N(C)C)cc3)c2=O)=C(C(=O)OCC)C1c1ccc(N(C)C)cc1` (configuration not stated) the value was -7.2% (inactive); for `CC(=O)OCC1OC(Sc2nc3ncnc(N)c3[nH]2)C(OC(C)=O)C(OC(C)=O)C1OC(C)=O` (configuration not stated), -3.5% (inactive).

Turning to `COc1ccccc1/C=C/C(=O)c1sc(-c2cccnc2)nc1C`, the growth inhibition is 17.9% (inactive). The same measure for `c1ccc2c(c1)n1nnnc1c1nnnn21`: 23.7% (inactive).

For the compound `CCCCOB(OCCCC)OCCCC`, the growth inhibition was 11.8% (inactive). For `Cc1ccc(-c2ccc(C)cc2)cc1`, the growth inhibition was -11.1% (inactive).
